Test results taken from PubChem BioAssay (NCI).
About 83,000 compounds went through this panel and 20% of them were active in at least one assay; those are over-represented in the sample as a whole.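 Assay: single dose, 48 h. Readout: percent growth (0 = no net growth; negative = cell death). Active: <10.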 Activity calls are given as the source filed them.

How the values were obtained:
Assay in all cases: NCI-60 one-dose screen, 48 h (100 = growth as untreated, 0 = no growth, -100 = all killed)
Settings in all cases: 10 µM unless noted
SK-MEL-2 melanoma = tested on: SK-MEL-2 melanoma
EKVX NSCLC = tested on: EKVX NSCLC
SN12C renal = tested on: SN12C renal
UO-31 renal = tested on: UO-31 renal
TK-10 renal = tested on: TK-10 renal
ACHN renal = tested on: ACHN renal
CAKI-1 renal = tested on: CAKI-1 renal
A498 renal = tested on: A498 renal
CCRF-CEM leukemia = tested on: CCRF-CEM leukemia
MOLT-4 leukemia = tested on: MOLT-4 leukemia

Measured: growth

O=C1CCC(C(=O)N/N=C/c2cc(F)ccc2F)N1 (stereo not given)
inactive: SK-MEL-2 melanoma 97.8% | EKVX NSCLC 100% | SN12C renal 96.6% | UO-31 renal 92.4% | TK-10 renal 104% | ACHN renal 100% | CAKI-1 renal 98% | A498 renal 106% | CCRF-CEM leukemia 103% | MOLT-4 leukemia 101%

O=C1/C(=C/c2cccc(Br)c2)COc2ccc(O)cc21
active: SN12C renal 4.81% | CCRF-CEM leukemia 0.865% | MOLT-4 leukemia 6.15%
inactive: SK-MEL-2 melanoma 79.2% | EKVX NSCLC 78.4% | UO-31 renal 54.1% | TK-10 renal 93.1% | ACHN renal 54.6% | CAKI-1 renal 63.5% | A498 renal 99.5%

Cc1ccc(OCCOCCOCCOCCOCCOc2ccc(C)n(O)c2=S)c(=S)n1O
active: SN12C renal 8.41% | UO-31 renal -26.1% | ACHN renal 8.16% | CAKI-1 renal 7.97% | CCRF-CEM leukemia 1.49% | MOLT-4 leukemia 2.29%
inactive: SK-MEL-2 melanoma 15.7% | EKVX NSCLC 13.1% | TK-10 renal 30.2% | A498 renal 20.4%

COc1ccc(/C=N/Nc2c3ccccc3nc3ccccc23)cc1
inactive: SK-MEL-2 melanoma 82.2% | EKVX NSCLC 86.9% | SN12C renal 91% | UO-31 renal 76.1% | TK-10 renal 107% | ACHN renal 98.9% | CAKI-1 renal 88.2% | A498 renal 69.6% | CCRF-CEM leukemia 90.8% | MOLT-4 leukemia 90.3%

Nc1nc2ccccc2c2c(=O)c3cc(Cl)ccc3sc12
inactive: SK-MEL-2 melanoma 106% | EKVX NSCLC 91.4% | SN12C renal 94.9% | UO-31 renal 86.6% | TK-10 renal 109% | ACHN renal 99.8% | CAKI-1 renal 87.8% | A498 renal 107% | CCRF-CEM leukemia 101% | MOLT-4 leukemia 105%

O=c1oc2c(cc1-c1ccccc1)c[n+]([O-])c1ccccc21
inactive: SK-MEL-2 melanoma 109% | EKVX NSCLC 98.1% | SN12C renal 97.2% | UO-31 renal 90.4% | TK-10 renal 107% | ACHN renal 97.3% | CAKI-1 renal 90.6% | A498 renal 105% | CCRF-CEM leukemia 101% | MOLT-4 leukemia 102%

CCCCNC(=O)c1ccc2c(c1)nc(-c1ccccc1)n2C1CCCCC1
inactive: SK-MEL-2 melanoma 101% | EKVX NSCLC 88.4% | SN12C renal 102% | UO-31 renal 79.1% | TK-10 renal 130% | ACHN renal 102% | CAKI-1 renal 109% | A498 renal 101% | CCRF-CEM leukemia 86.5% | MOLT-4 leukemia 94.6%

Clc1ccc(Nc2nnc(CNc3ccccc3)c3ccccc23)cc1
active: SK-MEL-2 melanoma 8.63% | UO-31 renal 1.91% | TK-10 renal -0.692% | ACHN renal 7.07% | MOLT-4 leukemia -9.21%
inactive: EKVX NSCLC 16.9% | SN12C renal 28.9% | CAKI-1 renal 28.2% | A498 renal 24.7% | CCRF-CEM leukemia 12.4%

Cc1cc(NCCCNc2ccnc3cc(Cl)ccc23)nc(Nc2ccc(C(=O)N3CCCCC3)cc2)n1
inactive: SK-MEL-2 melanoma 75.7% | EKVX NSCLC 48.4% | SN12C renal 36.6% | UO-31 renal 57.6% | ACHN renal 43.2% | CAKI-1 renal 76.2% | A498 renal 66.9% | CCRF-CEM leukemia 14.4% | MOLT-4 leukemia 20.7%
active: TK-10 renal 5.49%

C(=C(\C1=NCCN1)n1ccc2ccccc21)/c1ccccc1
inactive: SK-MEL-2 melanoma 106% | EKVX NSCLC 92.8% | SN12C renal 98.3% | UO-31 renal 62.4% | TK-10 renal 89.2% | ACHN renal 95.9% | CAKI-1 renal 80.7% | A498 renal 102% | CCRF-CEM leukemia 100% | MOLT-4 leukemia 97.8%

O=c1oc2c(cnc3ccccc32)cc1-c1cccc(Cl)c1
inactive: SK-MEL-2 melanoma 118% | EKVX NSCLC 99.1% | SN12C renal 98.3% | UO-31 renal 90.4% | TK-10 renal 118% | ACHN renal 104% | CAKI-1 renal 92% | A498 renal 83.1% | CCRF-CEM leukemia 76.5% | MOLT-4 leukemia 96.3%

Nc1ncccc1O
inactive: SK-MEL-2 melanoma 17.3% | EKVX NSCLC 120% | SN12C renal 96.7% | UO-31 renal 92.5% | TK-10 renal 108% | CAKI-1 renal 56.6% | A498 renal 99.7% | CCRF-CEM leukemia 84.6% | MOLT-4 leukemia 65%
active: ACHN renal 5.59%

COC(=O)c1ccc2c(c1)c1c(C)c3cnccc3c(C)c1n2C
active: SK-MEL-2 melanoma -56.2% | EKVX NSCLC -7.49% | SN12C renal -3.93% | UO-31 renal -45.7% | TK-10 renal -15.5% | ACHN renal -27.7% | CAKI-1 renal -10.2% | A498 renal -84.3% | CCRF-CEM leukemia 6.83% | MOLT-4 leukemia 2.75%

COc1ccc(C(=O)Nc2ncc(Cc3ccc(Cl)cc3)s2)cc1
active: A498 renal -18.5%
inactive: SK-MEL-2 melanoma 23.9% | EKVX NSCLC 36.5% | SN12C renal 24.8% | UO-31 renal 37.4% | TK-10 renal 58.9% | ACHN renal 25.6% | CAKI-1 renal 18.4% | CCRF-CEM leukemia 14.5% | MOLT-4 leukemia 12.3%
